PubChem BioAssay
Several values for one entry are separate records, joined by “and”; a condition that tells them apart may be missing. Identical values can stand only once. Records with an inconclusive call do not appear. Activity calls are given as the source filed them.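 Rule for the calls, unless noted: active = normalized viability below 100% at a tested concentration; inactive = the rest.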

How the values were obtained:
[1] = growth inhibition of DIPG glioma cells, dose response, cell-based, SU-DIPG-XVII, MIPE5.0, CellTiter-Glo, qHTS (AID 1347060; cut-off not given, nearly all actives have AC50 up to about 26 µM;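 note: cells exposed to compound for 48 hours before viability readout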); settings: SU-DIPG-XVII viability, CellTiter-Glo ATP luminescence
[2] = growth inhibition of DIPG glioma cells, dose response, cell-based, SU-DIPG-XIII, MIPE4.0, CellTiter-Glo, qHTS (AID 1347061; cut-off not given, nearly all actives have AC50 up to about 37 µM;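 note: cells exposed to compound for 48 hours before readout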); settings: SU-DIPG-XIII viability, CellTiter-Glo ATP luminescence
[3] = growth inhibition of DIPG glioma cells, dose response, cell-based, JHH-DIPG-1, MIPE4.0, CellTiter-Glo, qHTS (AID 1347062; cut-off not given, nearly all actives have AC50 up to about 27 µM;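 note: cells exposed to compound for two days before readout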); settings: JHH-DIPG-1 viability, CellTiter-Glo ATP luminescence
[4] = growth inhibition of DIPG glioma cells, dose response, cell-based, SU-DIPG-IV, MIPE4.0, CellTiter-Glo, qHTS (AID 1347063; cut-off not given, nearly all actives have AC50 up to about 30 µM;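 note: compound exposure lasted 48 hours before the viability readout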); settings: SU-DIPG-IV viability, CellTiter-Glo ATP luminescence
[5] = growth inhibition of DIPG glioma cells, dose response, cell-based, SU-DIPG-XIII, MIPE5.0, CellTiter-Glo, qHTS (AID 1347064; cut-off not given, nearly all actives have AC50 up to about 23 µM;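 note: cells exposed to compound for 48 hours before the viability read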); settings: SU-DIPG-XIII viability, CellTiter-Glo ATP luminescence
[6] = viability loss in pontine glioma line – cell-based, SU-DIPG-XXV, MIPE5.0, CellTiter-Glo, qHTS, dose response (AID 1347065; cut-off not given, nearly all actives have AC50 up to about 26 µM;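 note: cells exposed to compound for 48 hours before ATP readout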); settings: CellTiter-Glo ATP luminescence
[7] = SU-DIPG-VI glioma cell viability, MIPE4.0 library, CellTiter-Glo luminescence, qHTS (AID 1347066; cut-off not given, nearly all actives have AC50 up to about 30 µM;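 note: cells exposed to compound for 48 hours before readout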); settings: CellTiter-Glo ATP luminescence
[8] = JHH-DIPG-1 glioma cell viability, MIPE5.0 library, CellTiter-Glo luminescence, qHTS (AID 1347067; cut-off not given, nearly all actives have AC50 up to about 26 µM;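 note: cells exposed to compound for 48 hours before readout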); settings: JHH-DIPG-1 glioma viability, CellTiter-Glo ATP luminescence
[9] = sensitizers of A549 cells to miR-34 induction, primary screen, imaging, A549 dox-inducible miR-34, nuclei and caspase counts (AID 1347080;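 active = compounds whose cell count with miR-34 switched on is under 0.7 times the count with it off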); settings: A549 miR-34 inducible, Hoechst nuclei count, 48 h
[10] = modifiers of HSF1 nuclear foci, imaging, Selleck Cancer Library (AID 1347162; in the data active = plate-normalised HSF1 focus index below about 0.46); settings: human cells, at 10 µM; SSMD: measured here: HSF1 foci SSMD mean; cell count: measured here: cell number; plate-normalised HSF1 focus index: stronger effect = lower value
[11] = survival rescue of mitochondrial mutant cells in low glucose, primary screen, MELAS cybrids, Rieske KO mouse fibroblasts, CellTiter-Glo (AID 1508586;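 active = mean z-score across replicates of 1.96 or higher in either the MELAS or the Rieske mutant cell line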;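 note: z relative to plate mean and SD of compound and empty wells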)
[12] = ovarian cancer cell viability with rucaparib, profiling panel, oncology-focused library, rucaparib conditional (AID 1508598); settings: patient-derived ovarian cancer cells, CellTiter-Glo viability, 144 h, stronger effect = lower value
[13] = stronger effect = lower value, cell number ratio, induced over uninduced
[14] = measured here: relative caspase fold change +Dox/-Dox
[15] = measured here: total cells with miR-34 induction, stronger effect = lower value
[16] = measured here: total cells without miR-34 induction
[17] = MELAS cybrid survival, CellTiter-Glo 48 h, stronger effect = higher value
[18] = Rieske KO mouse fibroblast survival, CellTiter-Glo 72 h
[19] = at 0.000305 µM, OCI-C5x cells, with rucaparib 10 µM, 100% = cells with rucaparib alone
[20] = at 0.000305 µM, OCI-C5x cells, without rucaparib
[21] = at 0.000305 µM, OCI-P5x cells, with rucaparib 20 µM, 100% = cells with rucaparib alone
[22] = at 0.000305 µM, OCI-P5x cells, without rucaparib
[23] = at 0.00122 µM, OCI-C5x cells, with rucaparib 10 µM, 100% = cells with rucaparib alone
[24] = at 0.00122 µM, OCI-C5x cells, without rucaparib
[25] = at 0.00122 µM, OCI-P5x cells, with rucaparib 20 µM, 100% = cells with rucaparib alone
[26] = at 0.00122 µM, OCI-P5x cells, without rucaparib
[27] = at 0.00488 µM, OCI-C5x cells, with rucaparib 10 µM, 100% = cells with rucaparib alone
[28] = at 0.00488 µM, OCI-C5x cells, without rucaparib
[29] = at 0.00488 µM, OCI-P5x cells, with rucaparib 20 µM, 100% = cells with rucaparib alone
[30] = at 0.00488 µM, OCI-P5x cells, without rucaparib
[31] = at 0.0195 µM, OCI-C5x cells, with rucaparib 10 µM, 100% = cells with rucaparib alone
[32] = at 0.0195 µM, OCI-C5x cells, without rucaparib
[33] = at 0.0195 µM, OCI-P5x cells, with rucaparib 20 µM, 100% = cells with rucaparib alone
[34] = at 0.0195 µM, OCI-P5x cells, without rucaparib
[35] = at 0.0781 µM, OCI-C5x cells, with rucaparib 10 µM, 100% = cells with rucaparib alone
[36] = at 0.0781 µM, OCI-C5x cells, without rucaparib
[37] = at 0.0781 µM, OCI-P5x cells, with rucaparib 20 µM, 100% = cells with rucaparib alone
[38] = at 0.0781 µM, OCI-P5x cells, without rucaparib
[39] = at 0.313 µM, OCI-C5x cells, with rucaparib 10 µM, 100% = cells with rucaparib alone
[40] = at 0.313 µM, OCI-C5x cells, without rucaparib
[41] = at 0.313 µM, OCI-P5x cells, with rucaparib 20 µM, 100% = cells with rucaparib alone
[42] = at 0.313 µM, OCI-P5x cells, without rucaparib
[43] = at 1.25 µM, OCI-C5x cells, with rucaparib 10 µM, 100% = cells with rucaparib alone
[44] = at 1.25 µM, OCI-C5x cells, without rucaparib
[45] = at 1.25 µM, OCI-P5x cells, with rucaparib 20 µM, 100% = cells with rucaparib alone
[46] = at 1.25 µM, OCI-P5x cells, without rucaparib
[47] = at 5 µM, OCI-C5x cells, with rucaparib 10 µM, 100% = cells with rucaparib alone
[48] = at 5 µM, OCI-C5x cells, without rucaparib
[49] = at 5 µM, OCI-P5x cells, with rucaparib 20 µM, 100% = cells with rucaparib alone
[50] = at 5 µM, OCI-P5x cells, without rucaparib

Oc1cccc(-c2nc(N3CCOCC3)c3oc4ncccc4c3n2)c1
7310: cell count [10]
2190 and 1580: cell count [9, 16]
-4.03: SSMD [10]
active: AC50 [1] 525 nM | AC50 [2] 1210 nM | AC50 [3] 215 nM | AC50 [4] 42.9 nM | AC50 [5] 332 nM | AC50 [6] 186 nM | AC50 [7] 3820 nM | AC50 [8] 5250 nM | z-score [11, 17] 2.46 | viability [12, 26] 98.5% | viability [12, 27] 75.7% | viability [12, 28] 93.3% | viability [12, 31] 79.3% | viability [12, 32] 72.3% | viability [12, 37] 97.5% | viability [12, 38] 96.9% | viability [12, 41] 73.1% | viability [12, 42] 95.8% | viability [12, 43] 78.6% | viability [12, 44] 86.7% | viability [12, 45] 45.8% | viability [12, 46] 65.7% | viability [12, 47] 60.3% | viability [12, 48] 69.5% | viability [12, 49] 40.3% | viability [12, 50] 48.6%
0.551 and 1.05: fold change [9, 14]
-0.00105: z-score [11, 18]
inactive: fold change [9, 13] 1.06 and 0.903 | plate-normalised HSF1 focus index [10] 0.749 | viability [12, 19] 109% | viability [12, 20] 110% | viability [12, 21] 120% | viability [12, 22] 103% | viability [12, 23] 109% | viability [12, 24] 104% | viability [12, 25] 117% | viability [12, 29] 106% | viability [12, 30] 103% | viability [12, 33] 113% | viability [12, 34] 100% | viability [12, 35] 103% | viability [12, 36] 107% | viability [12, 39] 123% | viability [12, 40] 114%
2320 and 1430: cell count [9, 15]

CC(=O)Nc1cccc(-n2c(=O)n(C3CC3)c(=O)c3c(Nc4ccc(I)cc4F)n(C)c(=O)c(C)c32)c1
6560: cell count [10]
3.07: SSMD [10]
active: AC50 [1] 83.3 nM | AC50 [2] 235 nM | AC50 [3] 209 nM | AC50 [4] 3320 nM | AC50 [5] 83.3 nM | AC50 [6] 105 nM | AC50 [8] 41.7 nM | viability [12, 25] 89.6% | viability [12, 26] 89.5% | viability [12, 29] 75% | viability [12, 30] 74.2% | viability [12, 33] 72.4% | viability [12, 34] 76.7% | viability [12, 35] 88% | viability [12, 36] 88.8% | viability [12, 37] 51.6% | viability [12, 38] 55% | viability [12, 39] 73.7% | viability [12, 40] 82.7% | viability [12, 41] 44.7% | viability [12, 42] 53.7% | viability [12, 43] 45.5% | viability [12, 44] 78.2% | viability [12, 45] 36.4% | viability [12, 46] 37.4% | viability [12, 47] 41.3% | viability [12, 48] 52.7% | viability [12, 49] 30.4% | viability [12, 50] 34.2%
0.672: fold change [9, 14]
3760: cell count [9, 16]
4330: cell count [9, 15]
inactive: outcome [7] | fold change [9, 13] 1.15 | plate-normalised HSF1 focus index [10] 1.16 | z-score [11, 17] -0.421 | viability [12, 19] 123% | viability [12, 20] 120% | viability [12, 21] 109% | viability [12, 22] 102% | viability [12, 23] 102% | viability [12, 24] 122% | viability [12, 27] 105% | viability [12, 28] 113% | viability [12, 31] 111% | viability [12, 32] 109%
-0.112: z-score [11, 18]
